BRCT inh green = qHTS Assay for Inhibitors of BRCT-Phosphoprotein Interaction (Green Fluorophore); AID 875, 2007; Potency, µM (top dose mostly 76.9 µM), for inactives: top-dose activity change, negative = inhibition, usual class: inhibitors; BRCA1 BRCT-phosphopeptide binding, green fluorescence polarization; Breast cancer type 1 susceptibility protein (Homo sapiens), P38398; 75,000 tested, 0.05% active;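 note: potency is the fitted concentration of half-maximal effect; plate controls were peptide without protein for full effect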
Target sequence (P38398 whole entry, looked up): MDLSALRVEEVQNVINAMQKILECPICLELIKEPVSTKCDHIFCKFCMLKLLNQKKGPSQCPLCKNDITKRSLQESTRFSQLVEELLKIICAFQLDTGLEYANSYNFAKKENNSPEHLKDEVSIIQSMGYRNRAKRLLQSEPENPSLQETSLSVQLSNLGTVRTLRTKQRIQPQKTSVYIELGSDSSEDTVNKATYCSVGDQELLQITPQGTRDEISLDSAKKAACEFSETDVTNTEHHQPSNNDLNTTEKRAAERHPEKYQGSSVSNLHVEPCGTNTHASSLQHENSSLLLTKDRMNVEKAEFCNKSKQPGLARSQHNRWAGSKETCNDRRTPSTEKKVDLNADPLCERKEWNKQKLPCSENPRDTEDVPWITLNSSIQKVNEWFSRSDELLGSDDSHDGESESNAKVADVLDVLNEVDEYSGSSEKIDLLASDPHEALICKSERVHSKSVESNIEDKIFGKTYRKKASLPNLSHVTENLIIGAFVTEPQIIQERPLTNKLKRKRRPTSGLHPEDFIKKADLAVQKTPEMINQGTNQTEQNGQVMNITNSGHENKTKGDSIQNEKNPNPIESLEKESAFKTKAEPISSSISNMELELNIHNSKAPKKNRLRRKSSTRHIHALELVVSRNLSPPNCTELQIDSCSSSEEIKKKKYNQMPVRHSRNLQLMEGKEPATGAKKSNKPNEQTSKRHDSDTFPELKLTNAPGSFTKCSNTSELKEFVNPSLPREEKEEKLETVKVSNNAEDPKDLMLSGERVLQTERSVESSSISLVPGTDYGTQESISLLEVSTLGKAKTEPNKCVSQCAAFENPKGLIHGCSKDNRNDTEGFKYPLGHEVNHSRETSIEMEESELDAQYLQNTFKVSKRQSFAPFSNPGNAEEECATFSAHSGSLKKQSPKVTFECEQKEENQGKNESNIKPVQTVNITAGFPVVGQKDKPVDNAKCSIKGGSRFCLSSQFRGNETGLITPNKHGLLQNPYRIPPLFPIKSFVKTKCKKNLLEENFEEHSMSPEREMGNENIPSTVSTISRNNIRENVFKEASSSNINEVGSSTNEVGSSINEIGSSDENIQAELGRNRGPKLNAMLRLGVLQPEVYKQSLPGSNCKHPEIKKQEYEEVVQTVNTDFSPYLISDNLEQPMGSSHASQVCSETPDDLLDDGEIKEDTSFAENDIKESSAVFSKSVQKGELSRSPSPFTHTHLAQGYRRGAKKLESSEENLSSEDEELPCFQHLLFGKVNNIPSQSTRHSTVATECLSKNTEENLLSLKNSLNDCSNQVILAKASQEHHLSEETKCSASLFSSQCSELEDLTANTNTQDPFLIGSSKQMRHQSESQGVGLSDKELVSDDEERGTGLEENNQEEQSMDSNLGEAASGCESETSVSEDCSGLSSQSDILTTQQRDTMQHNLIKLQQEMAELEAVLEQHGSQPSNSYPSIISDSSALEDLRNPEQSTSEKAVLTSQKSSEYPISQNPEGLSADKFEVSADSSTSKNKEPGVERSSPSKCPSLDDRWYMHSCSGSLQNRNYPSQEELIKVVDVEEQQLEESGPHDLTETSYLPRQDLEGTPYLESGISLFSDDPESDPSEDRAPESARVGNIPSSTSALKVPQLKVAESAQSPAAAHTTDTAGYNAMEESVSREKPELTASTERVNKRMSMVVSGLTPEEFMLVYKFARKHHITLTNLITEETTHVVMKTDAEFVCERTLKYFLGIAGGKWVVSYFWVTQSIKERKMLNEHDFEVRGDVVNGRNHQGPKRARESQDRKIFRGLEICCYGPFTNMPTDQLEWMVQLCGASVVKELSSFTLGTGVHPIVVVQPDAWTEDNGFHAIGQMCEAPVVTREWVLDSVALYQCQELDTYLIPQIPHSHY
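Fluorescence polarization: His-tagged BRCT (~35 kDa BRCA1 C-terminus, 250 nM) bound to 100 nM fluorescein-labeled phosphorylated 10-aa BACH1 peptide, pH 7.3 phosphate buffer with DTT and Tween 20. Compounds incubated 12 min at room temperature; inhibition read as lowered polarization.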
TsaE inh = qHTS Assay for Inhibitors of YjeE. 71,000 tested, 0.05% active. tRNA threonylcarbamoyladenosine biosynthesis protein TsaE (Escherichia coli (strain …. Potency, µM. purified YjeE enzyme, qHTS inhibition assay. AID 605, 2007
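Fluorescence polarization of a BODIPY Texas Red–ADP probe (2 uM) bound to purified YjeE (10 uM) was read after 15 min room-temperature incubation with compounds. Loss of polarization marks inhibitors; ADP serves as titrated control.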
Hsp90 Hop PPI = qHTS Assay for Disrupters of an Hsp90 Co-Chaperone Interaction; Hsp90 C-terminal peptide / TPR2A (Hop) interaction, human; AlphaScreen TPR2A-His6 binding biotin-Hsp90 C-terminal peptide; Potency, µM (series often up to 57 µM), without a hit: at the highest dose activity change, negative = inhibition; 71,000 tested, 0.44% active; AID 595, 2007; active = well fitted curve in either direction with a large enough effect; inconclusive = small, poorly fitted or top-dose-only effect, or another doubt; note: potency is the fitted concentration of half-maximal effect; % is set by controls: 0 for no effect and ±100 for the full control effect
BRCT PPI red = qHTS Assay for Inhibitors of BRCT-Phosphoprotein Interaction (Red Fluorophore) | Breast cancer type 1 susceptibility protein (Homo sapiens), P38398 | BRCT-phosphopeptide binding, red fluorescence polarization | Potency, µM (titrated, usually from 76.9 µM), for the others: at the top dose activity change, negative = inhibition, usual class: inhibitors | 75,000 tested, 0.03% active | AID 892, 2007; note: % is set by controls: 0 for no effect and ±100 for the full control effect
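Rhodamine-labelled pBACH1 10-mer (100 nM) bound to BRCT domain (100 nM) at pH 7.3; compounds incubated 12 min room temperature, polarization read. Free peptide defines full inhibition; unlabelled decapeptide titrated as control.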
HEK293 cAMP ctrl = qHTS Assay for Agonists of the Thyroid Stimulating Hormone Receptor: Activators of Intracellular cAMP Concentrations in Parental HEK 293; 73,000 tested, 2.5% active; Potency, µM (titrated, usually from 57.1 µM), for inactives: at the top dose activation, hits mostly activators; AID 938, 2007; parental HEK293 CNG cAMP sensor, membrane potential fluorescence; note: potency is the fitted concentration of half-maximal effect; % of control where 0% means no effect; nearly all actives have a fitted effect of over 55% in size
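Parental HEK 293 cells stably expressing a modified CNG channel (no TSHR) report cAMP rise as membrane depolarization. Membrane potential dye with 100 uM RO 20-1724 was loaded for 60 min at room temperature, then compound added for 30 min; fluorescence read at 590 nm.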
TSHR agonist = qHTS Assay for Agonists of the Thyroid Stimulating Hormone Receptor; HEK293-CNG-TSHR cells (CNG channel as cAMP sensor), membrane potential dye, cAMP; Potency, µM (series often up to 57.1 µM), for inactives: at the top dose activation, usual class: activators; 73,000 tested, 0.48% active; Thyrotropin receptor (Homo sapiens), P16473; active = well fitted activation curve with a large enough effect in the main read-out, with a control signal flat, not every such curve was filed as active; inconclusive = small, poorly fitted or top-dose-only effect, or a change in a side signal; inactive = no such curve, though single readings can be large or run the other way; % of control where 0% means no effect;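 note: the control signal comes from parental cells without the receptor; potency is the fitted concentration of half-maximal effect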
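HEK 293 cells stably expressing TSHR and a modified CNG channel, with CNG-only parental cells as counterscreen, were preloaded 60 min at room temperature with membrane potential dye containing 100 uM RO 20-1724. Compound exposure was 30 min, and depolarization was read as fluorescence at 590 nm.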
Numbers without * were called inactive; i = inactive; u = inconclusive; x = not tested or not shown; ! = not active in a repeat; [ ] = another dose, or the depositor's remark. Shown are actives, neighbours in structure and some others; about 3.3% of the full set was active somewhere. Unless noted, calls come from the whole dose curve; as a rule, active = well fitted curve in the direction sought with a large enough effect; inconclusive = small, poorly fitted or top-dose-only effect, or another doubt; inactive = no such curve, though single readings can be large; an effect the other way counts as inactive or inconclusive.

SMILES	BRCT inh green	TsaE inh	Hsp90 Hop PPI	BRCT PPI red	HEK293 cAMP ctrl	TSHR agonist
Clc1ccc(OCc2nn3c(-c4ccncc4)nnc3s2)cc1	-3%	i	2%	0%	32µM*	u
Cc1cc(C)c(C)c(OCC(=O)NCc2nc(-c3ccccc3)no2)c1	2%	i	1%	0%	u	u
O=C(COC(=O)c1ccccc1NC(=O)c1ccco1)NCCC1=CCCCC1	0%	i	-2%	0%	25µM*	u
COc1ccc(N(CC(=O)Nc2cc(C)on2)S(=O)(=O)c2cc(C)ccc2C)cc1	-3%	i	-2%	0%	27%	25µM*
Cn1c(C(=O)OC(C(=O)NC2CCCCC2)c2ccncc2)cc2sccc21 (configuration not stated)	1%	i	-3%	0%	16µM*	u
CC1CCC2C(=O)OC(CN=[N+]=[N-])CN2C1c1ccc(Br)cc1 (configuration not stated)	-1%[15.4 µM]	x	x	0%[15.4 µM]	5µM*!	u
CCOC(=O)Cc1csc(NC(=O)COc2ccc(N(C)S(=O)(=O)c3cccs3)cc2)n1	3%	i	-4%	1%	13µM*	u
c1ccc2c(c1)NC1(CCCCC1)n1c-2nc2ccccc21	-1%	i	3%	0%	2%	x
CSc1nc(N)c2ncn([C@@H]3O[C@@H](COP(=O)(O)OP(=O)(O)O)[C@@H](O)[C@H]3O)c2n1	-1%	u	-7%	0%	-9%	5%
S=C(S)NCCN1CCNCC1	0%[15.4 µM]	i	10%[11 µM]	0%[15.4 µM]	7%[11.4 µM]	-5%[11.4 µM]
Cc1ccc2oc(=O)n(CCCOc3ccccc3)c2c1	-1%	i	u	-3%	u	u
COc1cc(/C=C/C(=O)N2CCCCC2=O)cc(OC)c1OC	0%	x	x	0%	x	x
Cc1ccc(-c2cc(C(=O)N3CCOCC3)c3ccccc3n2)cc1	0%	i	-2%	-1%	6%	25µM*
Cc1cccc(C)c1NC(=O)C(c1cccs1)N(Cc1ccco1)C(=O)Cn1nnc2ccccc21 (configuration not stated)	-1%	i	0%	0%	16µM*	u
Cc1cc(NC(c2cccnc2)c2ccc3cccnc3c2O)no1 (configuration not stated)	-1%	i	4µM*	1%	7%	-2%
COc1cccc(-c2cc3nc(-c4ccccc4)cc(N4CCC5(CC4)OCCO5)n3n2)c1	0%	i	20µM*	-2%	8%	5%
O=C(Nc1cccc2ccccc12)c1ccc(Br)o1	-3%	i	-3%	0%	u	u
CC(C)C(NC(=O)c1ccccc1NC(=O)c1ccco1)C(=O)O (configuration not stated)	-2%	i	u	-1%	32µM*	u
CC(C)CCn1c(SCc2ccc(Cl)cc2)nc2c1c(=O)[nH]c(=O)n2C	-2%	i	-1%	1%	10µM*	u
O=C(Nc1ccc(N2CCOCC2)c(Cl)c1)C1CCCCC1	-3%	i	-4%	-1%	25µM*	u
Cc1cc(-n2c(C)cc(C(=O)CSc3ncnc4ccccc34)c2C)no1	4%	i	-2%	-1%	7.9µM*	u
O=C(Nc1ccc2c(c1)OCO2)C1CC(c2ccccc2Cl)=NO1 (configuration not stated)	2%	i	-4%	0%	8%	8%
Cc1ccc(C(=O)OCc2nnc(-c3ccccc3)o2)o1	-5%	i	-2%	-2%	22%	4%
COC(=O)[C@@]1(Cc2ccc(OC)cc2)[C@H]2c3cc(C(=O)N(C)C)n(CCO)c3C[C@H]2CN1C(=O)c1ccccc1	-1%	i	-3%	1%	3%	18%
N#CCCn1c(=O)c(CCc2ccccc2)nc2cnc(OCc3ccccc3)nc21	6%	i	2%	-1%	4µM*	u
SMILES	BRCT inh green	TsaE inh	Hsp90 Hop PPI	BRCT PPI red	HEK293 cAMP ctrl	TSHR agonist
C[C@@H](C(=O)NCCF)[C@H]1C[C@]1(C)[C@H](NC(=O)OCc1ccccc1)c1ccccc1	-2%	i	-7%	-4%	16µM*	u
CCc1cc(Br)ccc1N1C(=O)C2CC=CCC2C1=O (configuration not stated)	-1%	i	-1%[11 µM]	0%	7%[11.4 µM]	2.5µM*
Cc1cc(C)n(-c2ccc(C(=O)OCc3nnc(-c4ccccc4)o3)cc2)n1	0%	i	9%	-1%	32µM*	u
NC(=O)CSc1nc2sc3c(c2c2ncnn12)CCCC3	11%	i	-4%	-1%	2%	22%
COC(=O)C/C=C\[C@@H](C)[C@@H](/C=N\O[C@@H](C)CN1CCCc2nc(C)c(C)cc21)OC	-1%[15.4 µM]	x	x	2%[15.4 µM]	24%[11.4 µM]	8%[11.4 µM]
COC(=O)CC1[C@@]2(C)C[C@]34OC5(C)OC6(C7CC(=O)OC(c8ccoc8)[C@]7(C)CCC6(O5)[C@]13C)C(OC(C)=O)[C@]4(OC(C)=O)C2OC(C)=O (some centres not stated)	1%	x	x	0%	x	x
CC(=O)OCC1OC(C#CC2=CCCCC2)C=CC1OC(C)=O (configuration not stated)	-1%[15.4 µM]	x	x	1%[15.4 µM]	-4%[11.4 µM]	0%[11.4 µM]
COC(=O)c1ccc(CSc2nnc(SCc3ccc(C(=O)OC)o3)s2)o1	1%	i	1%	-2%	u	u
COc1cc(-c2nnc(SCC(=O)c3ccccc3)o2)cc(OC)c1OC	0%	i	-8%	-1%	21%	29%
Cc1ccc(-c2cc(C(=O)Nc3cc(C)on3)c3ccccc3n2)c(C)c1	1%	i	-4%[2.3 µM]	-1%	u	u
CC(C)CC(c1nnnn1Cc1ccco1)N1CCN(c2cccc(Cl)c2)CC1 (configuration not stated)	-3%	i	11%	0%	10µM*	u
